Experimental findings from PubChem BioAssay AID588342 (National Center for Advancing Translational Sciences (NCATS), 2011) are described below.

Out of some 360,000 compounds screened, about 25,000 (6.9%) were called active. A call without a number means that no potency is given here. About 9% were inconclusive and are not listed. Calls come from the whole dose curve; as a rule, active = well fitted inhibition curve with a large enough effect; inconclusive = small, poorly fitted or top-dose-only effect; inactive = flat fitted curve, though single readings scatter. Only a selection was taken, and actives are over-represented in it overall.
Potency is the fitted concentration of half-maximal effect.

Luciferin 4-monooxygenase (Photinus pyralis), sequence (P08659 whole entry, looked up): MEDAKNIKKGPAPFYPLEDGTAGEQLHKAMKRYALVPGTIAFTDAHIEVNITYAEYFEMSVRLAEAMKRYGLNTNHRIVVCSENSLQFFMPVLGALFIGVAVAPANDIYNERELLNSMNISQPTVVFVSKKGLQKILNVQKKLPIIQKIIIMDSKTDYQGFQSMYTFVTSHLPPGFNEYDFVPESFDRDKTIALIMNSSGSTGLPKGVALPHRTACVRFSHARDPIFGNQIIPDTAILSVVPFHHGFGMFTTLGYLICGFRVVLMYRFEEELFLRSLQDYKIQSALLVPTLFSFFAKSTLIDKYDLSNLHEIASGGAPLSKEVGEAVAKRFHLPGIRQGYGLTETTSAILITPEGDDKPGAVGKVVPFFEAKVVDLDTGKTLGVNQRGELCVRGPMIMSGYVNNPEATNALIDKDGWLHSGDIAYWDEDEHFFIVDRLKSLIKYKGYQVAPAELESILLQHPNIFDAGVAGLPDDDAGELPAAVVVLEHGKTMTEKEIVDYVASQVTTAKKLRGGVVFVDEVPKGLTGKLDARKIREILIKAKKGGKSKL

In this assay the target is Luciferin 4-monooxygenase (Photinus pyralis) (UniProt P08659). The assay is described as follows: qHTS profiling assay for firefly luciferase inhibitor/activator using purifed enzyme and Km concentrations of substrates (counterscreen for miR-21 project). Note: nearly all actives have a fitted effect of over 55% in size. Conditions: purified FLuc, luminescence inhibition; series mostly up to 57.5 µM. The method, boiled down:
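Biochemical qHTS of compounds, final roughly 60 µM downward over six points, against 10 nM purified firefly luciferase using Km concentrations of substrates (10 uM D-luciferin, 10 uM ATP) in Tris acetate pH 7.5 buffer; luminescence output.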
(In general: In qHTS, concentration-response curves come from the screen itself.)
Regarding `CCCCn1c(N)c(N(CCOC)C(=O)c2oc3ccc(OC)cc3c2C)c(=O)[nH]c1=O`, the Potency entry is “inactive”.

Take `O=C(Nc1ccccc1N1CCCC1)c1ccc2ccccc2c1`: the Potency was 15.1 µM (active).

`CC1CC(C)CN(C(=O)COC(=O)c2ccc3ncsc3c2)C1` (centres undefined): the Potency result is “inactive”.

For `CC(=O)Nc1cccc(-c2csc(Nc3cccc(C)n3)n2)c1`, the Potency was 2.39 µM (active).

For `C/C(=N\NS(=O)(=O)c1cccc([N+](=O)[O-])c1)c1cc2ccccc2o1`, the Potency result was “inactive”.

`O=C(CN1c2ccccc2S(=O)(=O)c2ccccc21)Nc1cccc(C(F)(F)F)c1`: the Potency entry was “inactive”.

For `Cc1nn(C)c2c1c(C(F)(F)F)cc(=O)n2C(C)C(=O)NCc1ccc(Cl)cc1` (centres undefined), the Potency entry was “inactive”.

Turning to `COc1ccc(CNC(=O)Cc2ccc(-c3ccccc3)cc2)cc1OC`, the Potency entry is “inactive”.

In the case of `COc1ccc(CC(=O)c2ccc(O)cc2O)cc1OC`, the Potency entry was “inactive”.

For `O=C(NC(=O)N1CCOCC1)c1ccccc1`, the Potency entry is “inactive”.

For the molecule `C/C(=N\NC(=O)Cc1ccccc1[N+](=O)[O-])c1cccnc1`, the Potency is 15.1 µM (active).

For the molecule `CCOc1ncccc1C(=O)OCC(=O)N1c2ccccc2CC1C` (centres undefined), the Potency entry was “inactive”.

In the case of `Oc1ccccc1N1CCN(c2ncnc3sc(-c4ccccc4)cc23)CC1`, the Potency entry was “inactive”.

In the case of `Cc1cccc(OCC(=O)NCC(=O)N/N=C/c2ccc(N(C)C)cc2)c1`, the Potency entry is “inactive”.

With `CCOc1ccc(NC(=O)C(CC(C)C)N2Cc3ccccc3C2=O)cc1` (centres undefined), the Potency entry is “inactive”.

`CC(OC(=O)c1cc2ccccc2o1)C(=O)Nc1ccc(N2CCOCC2)cc1` (centres undefined): the Potency entry was “inactive”.

Regarding `O=C1C2N=NN(CC(=O)N3N=C(c4cccc5ccccc45)CC3c3ccccc3)C2C(=O)N1c1ccccc1` (centres undefined), the Potency entry is “inactive”.

Turning to `CCN1C(=O)c2ccccc2Sc2ccc(NC(=O)Cc3ccc(OC)cc3)cc21`, the Potency result was “inactive”.

Take `CN(Cc1ccc(F)cc1)C(=O)COc1ccc2ccccc2c1`: the Potency result is “inactive”.

For the molecule `CN(C)c1ccc(C=C2C(=O)OC3(CCCC3)OC2=O)cc1`, the Potency was 23.9 µM (active).

Regarding `COc1ccc(-n2nnnc2-c2nc3ccccc3s2)cc1`, the Potency was 0.601 µM (active).

On to `CCCCC(=O)Nc1cc(C)c2c(=O)oc3ccccc3c2n1`, for which the Potency entry was “inactive”.

Turning to `Cc1cccc(N2C(=O)c3ccc(C(=O)Nc4cccc(C(=O)O)c4)cc3C2=O)c1`, the Potency was 1.51 µM (active).

On to `Nc1c(NCCc2ccccc2)c2ccccc2oc1=O`, for which the Potency entry was “inactive”.

Regarding `COc1cc(OC)cc(C(=O)OCC(=O)Nc2ccc(F)cc2F)c1`, the Potency entry was “inactive”.

Regarding `C/C=C/c1ccc(OCCOc2ccc(C=O)cc2OC)c(OC)c1`, the Potency result was “inactive”.

For the molecule `CC(C(=O)N1CCc2ccccc21)N(C)CC(=O)Nc1ccc(F)cc1` (centres undefined), the Potency result is “inactive”.

Consider `COc1cc(/C=C(\C#N)c2nc3c(s2)CC(C)CC3)ccc1O` (centres undefined), for which the Potency is 0.675 µM (active).

Take `C/C(CC(=O)Nc1cccc(F)c1)=N\NC(=O)C(=O)NC1CCCCC1`: the Potency result is “inactive”.

Consider `Nc1cccc(-c2cc(-c3ccccc3)nc(-c3cccc(N)c3)n2)c1`, for which the Potency entry is “inactive”.

On to `CCN(CC)S(=O)(=O)c1ccc2c(c1)N(CC(=O)NCC(C)c1ccccc1)C(=O)CO2` (centres undefined), for which the Potency entry is “inactive”.

For `NC(=O)CSc1nnc(NC(=O)c2ccc3ccccc3c2)s1`, the Potency is 2.39 µM (active).

On to `CN(C(=O)CSc1nc2ccccc2n1Cc1ccccc1C#N)c1ccccc1`, for which the Potency entry is “inactive”.

Consider `O=c1cc2nc(-c3ccccc3)nc(SCCOc3ccc(Cl)cc3)n2[nH]1`, for which the Potency result is “inactive”.

With `Cc1c(CNC(C)c2ccccc2)c(C(=O)O)c(C)n1Cc1c(F)cccc1Cl` (centres undefined), the Potency result is “inactive”.

`Cc1cccc(NC(=O)Nc2ccc(OCc3ccccc3)cc2)n1`: the Potency result is “inactive”.

On to `CNC(=O)c1csc(-c2ccccc2)n1`, for which the Potency entry was “inactive”.

In the case of `COc1ccccc1CNC(=O)NCc1noc2ccc(C)cc12`, the Potency result was “inactive”.

As to `Cc1ccc(C)c(NC(=O)NNC(=O)c2ccc3ccccc3c2O)c1`, the Potency result was “inactive”.

Consider `CCOc1ccccc1CNC(=O)Nc1cn(CC(C)C)c(=O)c2ccccc12`, for which the Potency result was “inactive”.

On to `COc1ccc2[nH]cc(/C=C(/C#N)S(=O)(=O)c3ccccc3)c2c1`, for which the Potency result was “inactive”.

For the molecule `O=C(CSc1nc(-c2ccccc2)cs1)Nc1cccc([N+](=O)[O-])c1`, the Potency is 10.7 µM (active).

For the molecule `COc1ccc2c(c1)c(=O)c(S(=O)(=O)c1ccc(F)cc1)cn2CC(=O)Nc1ccc(C)cc1C`, the Potency entry is “inactive”.

As to `CCCCCCn1nnc2sc(-c3ccccc3)cc2c1=O`, the Potency entry is “inactive”.

`Cc1cc(C)c2oc(C(=O)Nc3c(C(=O)Nc4ccccc4)oc4ccccc34)cc(=O)c2c1`: the Potency result is “inactive”.

As to `O=C(COc1ccccc1)Nc1nonc1NC(=O)COc1ccccc1`, the Potency was 7.57 µM (active).

`Cc1cccc(-c2nc(Nc3ccc(O)cc3)c3ccccc3n2)c1`: the Potency was 19 µM (active).

`O=S(=O)(Cc1nnnn1-c1ccccc1)c1ccccc1`: the Potency entry is “inactive”.

In the case of `Cc1cc(NC(=O)CSCc2ccccc2C)no1`, the Potency result is “inactive”.

Take `CCOC(=O)c1c(NC(=O)c2ccc(S(=O)(=O)N3CCCC(C)C3)cc2)sc2c1CCN(C(C)C)C2` (centres undefined): the Potency result is “inactive”.

As for `COc1ccc(NC(=O)CCC(=O)Nc2nnc(C3CCCCC3)s2)cc1`, the Potency entry is “inactive”.

Turning to `Cc1ccc2[nH]c(=O)c(CN(CC3COCCO3)C(=O)Nc3ccccc3C)cc2c1` (centres undefined), the Potency entry was “inactive”.

Turning to `C=CCn1c(SCC(N)=O)nnc1-c1cc2c(s1)CCC(CC)C2` (centres undefined), the Potency was 7.57 µM (active).

Consider `CCN(C(=O)Cn1cnc2sc(C)c(S(=O)(=O)N3CCN(c4ncccn4)CC3)c2c1=O)c1ccccc1F`, for which the Potency result was “inactive”.

In the case of `COc1ccc(-c2nc3ccccc3s2)cc1NC(=O)COc1ccccc1C`, the Potency entry was “inactive”.

For `COc1ccccc1CNC(=O)Cn1nc(C)c2nn(-c3ccc(Cl)cc3)c(C)c2c1=O`, the Potency result is “inactive”.

Turning to `Fc1cccc(Cc2noc(CN3CCN(c4cnccn4)CC3)n2)c1`, the Potency entry was “inactive”.

`O=C(O)C1CCN(C(=O)OCc2ccccc2)CC1`: the Potency was 10.7 µM (active).

Regarding `COC(=O)c1scc(S(=O)(=O)C(C)(C)C)c1-n1cccc1`, the Potency result is “inactive”.

As for `COc1ccc(CNC(=O)COC(=O)c2c(C)nn(-c3ccccc3)c2C)cc1OC`, the Potency entry is “inactive”.

For `Cc1cnc(NC(=O)Cn2cnc3c2c(=O)n(C)c(=O)n3C)s1`, the Potency entry is “inactive”.

For `O=C(COc1ccc(S(=O)(=O)Nc2cccc(C(F)(F)F)c2)cc1)N1CCOCC1`, the Potency entry is “inactive”.

In the case of `O=C(c1ccc2nc(N3CCOCC3)sc2c1)N1CCN(c2ccc(Cl)cc2)CC1`, the Potency entry was “inactive”.

Regarding `CN(CC(=O)Nc1ccc(F)cc1)CC(=O)N1CCCCC1`, the Potency entry was “inactive”.

In the case of `COc1ccc(NC(=O)Nc2ccc3nsnc3c2)cc1`, the Potency was 6.75 µM (active).

On to `Cc1cc(NS(=O)(=O)c2ccc(NC(=O)c3cccnc3)cc2)nc(C)n1`, for which the Potency entry is “inactive”.

As to `Cc1[nH]c2ccccc2c1C(=O)C(C)Sc1nnc(C2CC2)o1` (centres undefined), the Potency entry was “inactive”.

Turning to `Cc1ccccc1CNC(=O)C(=O)NCC(c1cccs1)S(=O)(=O)c1cccs1` (centres undefined), the Potency entry is “inactive”.

`Cc1cc(C(=O)Cn2cnc3cc([N+](=O)[O-])ccc3c2=O)c(C)n1CC1CCCO1` (centres undefined): the Potency entry was “inactive”.

As for `Cc1ccc(CNC(=O)CCc2c(C)nc3nc(CNC(=O)OC(C)(C)C)nn3c2C)cc1`, the Potency entry was “inactive”.

As to `Cc1nc2ccc(S(=O)(=O)NC(C(=O)NCc3ccccc3Cl)C(C)C)cc2s1` (centres undefined), the Potency result is “inactive”.

With `CCc1noc(C)c1C(=O)Nc1nc(-c2ccccc2)cs1`, the Potency is 19 µM (active).

With `CC(NC(=O)C(=O)N/N=C/c1ccc(Cl)cc1)c1ccccc1` (centres undefined), the Potency result was “inactive”.

For `COC(=O)NNC(=O)C1CCC(C)CC1` (centres undefined), the Potency result was “inactive”.

On to `CCN(CC)CCNC(=O)CN1N=C(c2ccc(OC)cc2)CCC1=O`, for which the Potency entry was “inactive”.

As to `Cc1ccn(CCC(=O)N2c3ccccc3CC2C)n1` (centres undefined), the Potency result is “inactive”.

`COc1ccccc1OCCNC(=O)CCNC(=O)c1ccccc1Cl`: the Potency entry was “inactive”.

As for `Cc1nc(-c2ccc([N+](=O)[O-])cc2)c(-c2ccccc2)o1`, the Potency result is “inactive”.

With `O=C(CCNC(=O)c1ccc([N+](=O)[O-])cc1)NC1CCCCC1`, the Potency result was “inactive”.

Regarding `Cc1cccc(Nc2cc(C)nc(-n3nc(C)cc3C)n2)c1`, the Potency result was “inactive”.

For the molecule `CN(C)c1nc(Nc2ccc(Cl)c(Cl)c2)nc(N(C)C)n1`, the Potency result is “inactive”.

For `COc1ccc(NS(=O)(=O)c2cc3c(cc2C)N(C(C)=O)CCO3)cc1`, the Potency result was “inactive”.

Turning to `Cc1ccc(O)c(NC(=O)c2cc(-c3ccc(F)cc3)no2)c1`, the Potency result was “inactive”.

For `C/C(=N\Nc1nc2ccccc2[nH]1)c1cccs1`, the Potency is 2.69 µM (active).

Regarding `CCc1ccccc1NC(=O)c1sc2nc3c(cc2c1N)CN(Cc1ccccc1)CC3`, the Potency result is “inactive”.

`CCOC(=O)CC1(NC(=O)c2cc(COc3cncc(Cl)c3)on2)CCCCC1`: the Potency entry was “inactive”.

Regarding `C/C(=N\NC(=O)c1cccnc1)c1ccc(-n2ccnc2)cc1`, the Potency result is “inactive”.

Take `CC(C)(C)c1ccc(C(=O)CSc2ncn[nH]2)cc1`: the Potency is 4.78 µM (active).

Turning to `CC(=O)N1CCCc2cc(S(=O)(=O)N3CCC(C(=O)NCc4ccc(F)cc4)CC3)ccc21`, the Potency entry is “inactive”.

For the molecule `Oc1ccc2ccccc2c1C=Nc1ccccc1`, the Potency was 16.9 µM (active).

Consider `N#Cc1cccc(NC(=O)C2CCCN(C(=O)c3ccc(Cl)cc3)C2)c1` (centres undefined), for which the Potency entry is “inactive”.

For `COc1ccccc1C(=O)NNC(=O)c1ccc(NC(=O)c2ccccc2)cc1`, the Potency result is “inactive”.

With `Cc1ccc(Cl)cc1NC(=O)c1ccccn1`, the Potency is 16.9 µM (active).

`Cc1cccc(C)c1NC(=O)CNC(=O)c1ccc2c(c1)OCCO2`: the Potency result was “inactive”.

Turning to `CCOc1cc(C(=O)NCCc2csc3nc(-c4ccc(C)cc4)nn23)cc(OCC)c1OCC`, the Potency entry is “inactive”.

`O=C(Nc1ccccc1Br)c1cc(CN2CCCC2)on1`: the Potency entry was “inactive”.

Regarding `Cn1c(=O)[nH]c(=O)c2c1nc(NCCc1ccccc1)n2Cc1ccc(F)cc1`, the Potency entry was “inactive”.

Regarding `CCCn1c(C)cc(/C=C(\C#N)C(=O)OCC(=O)N(C)c2c(N)n(Cc3ccccc3)c(=O)[nH]c2=O)c1C`, the Potency is 10.7 µM (active).

As to `O=C1NC(c2ccncc2)Nc2sc3c(c21)CCCC3` (centres undefined), the Potency is 21.3 µM (active).

On to `N#Cc1ccc(-c2nc3cc(C#N)c(C#N)cc3nc2-c2ccccc2)cc1C#N`, for which the Potency entry was “inactive”.

`Cc1ccc(/C=N/NC(=O)COc2ccccc2-c2ccccc2)cc1`: the Potency result was “inactive”.

Take `CC(=O)c1ccc(NC(=O)c2cc(-c3cccs3)on2)cc1`: the Potency entry is “inactive”.

Take `CCCCNC(=O)C1CCC(CNS(=O)(=O)c2ccc(NC(C)=O)cc2)CC1` (centres undefined): the Potency entry is “inactive”.

On to `CC(C)(C)c1ccc(S(=O)(=O)N2CCN(C(=O)c3ccc4c(c3)C(=O)N(Cc3ccncc3)C4=O)CC2)cc1`, for which the Potency result was “inactive”.
